H9c2 protect: protects H9c2 cardiomyocytes from peroxide injury | protection from H2O2 cell death, % at 20 µM | AID 588492 | hit rate 0.63% among 360,000 | H2O2 injury protection, ATPLite, 2 h;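 active = compounds giving at least 50% protection of heart cells from peroxide-induced death in the single-dose screen, raw or plate-pattern-corrected value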
GRK2 aptamer HTS: inhibitors of human GRK2 displacing RNA aptamer | hit rate 0.59% among 330,000 | P25098 | bead flow cytometry, FAM-aptamer displacement from GRK2 | inhibition of aptamer binding, % at 10 µM;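 active = inhibition of aptamer binding above 40%, roughly 3 SD of noise, on plates passing a quality check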;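 also: median bead fluorescence of bound FAM aptamer so fluorescent compounds give negative values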
Neddylation inh: blocks human cullin neddylation; P61081+Q13564; TR-FRET cullin neddylation, biochemical; inhibition, % at 25 µM; hit rate 0.58% among 360,000; AID 651699; in the data active = inhibition above about 36%
Target sequence (P61081 whole entry, looked up): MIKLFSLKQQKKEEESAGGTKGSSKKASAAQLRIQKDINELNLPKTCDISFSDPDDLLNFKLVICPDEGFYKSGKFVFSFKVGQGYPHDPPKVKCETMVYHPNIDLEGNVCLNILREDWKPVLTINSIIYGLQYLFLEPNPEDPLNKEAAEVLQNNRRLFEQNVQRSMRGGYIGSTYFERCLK
Target sequence (Q13564 whole entry, looked up): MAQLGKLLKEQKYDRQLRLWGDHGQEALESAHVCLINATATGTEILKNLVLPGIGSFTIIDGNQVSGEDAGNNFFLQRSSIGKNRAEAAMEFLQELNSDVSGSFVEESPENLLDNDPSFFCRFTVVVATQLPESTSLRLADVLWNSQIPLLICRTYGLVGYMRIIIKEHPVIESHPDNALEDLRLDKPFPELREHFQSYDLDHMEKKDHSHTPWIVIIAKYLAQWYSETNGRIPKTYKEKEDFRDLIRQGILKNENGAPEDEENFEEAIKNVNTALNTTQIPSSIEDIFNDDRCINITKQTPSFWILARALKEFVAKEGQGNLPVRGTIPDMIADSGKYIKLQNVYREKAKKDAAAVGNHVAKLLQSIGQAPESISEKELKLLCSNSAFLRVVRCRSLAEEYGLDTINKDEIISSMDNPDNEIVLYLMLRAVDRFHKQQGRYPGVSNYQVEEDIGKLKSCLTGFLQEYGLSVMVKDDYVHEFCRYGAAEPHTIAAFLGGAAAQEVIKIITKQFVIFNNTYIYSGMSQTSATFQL
HDAC3 inh: blocks human histone deacetylase 3 | O15379 | recombinant HDAC3, fluorogenic peptide/trypsin coupled, fluorescence | inhibition, % at 8.3 µM | hit rate 0.15% among 320,000 | AID 2718; in the data active = inhibition above about 26%, passing the limit was not always enough
Neddyl inh conf: cullin neddylation inhibition, confirmation. TR-FRET cullin neddylation biochemical assay. calls only at 25 µM. AID 652217. shares compounds with Neddylation inh. hit rate 13% among 1,800; in the data active = inhibition above about 40%;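 also: neddylation substrate is the cullin 1 ring ligase complex with SKP2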
Each line names hits and unclear results; the compound was inactive in the other large screens (follow-up assays come after a bar, where shown). Rows were chosen to be rich in hits. Some 1.8% of all compounds tested hit in one or more screens of this group.

COc1ccc(OC)c(/C=N/Nc2cc(C)nc(N3CCOCC3)n2)c1	Neddylation inh 39 | Neddyl inh conf inactive
O=C(CCNC(=O)c1ccc(Br)cc1)NCc1ccco1	none
COc1ccc(-c2sc(Nc3cccc4ccccc34)n[n+]2C)c(C)c1C	Neddylation inh 32 (no result: GRK2 aptamer HTS, HDAC3 inh) | Neddyl inh conf inactive
CCOC(=O)c1nc(Nc2cccc(C)c2)c2ccccc2n1	none
O=C(N=C1SC2CS(=O)(=O)CC2N1c1ccc(OC(F)(F)F)cc1)C1CC1 (stereo unspecified)	none
CCOc1ccc(-c2ccc3nnc(SCC(=O)NCC4CCCO4)n3n2)cc1 (stereo unspecified)	Neddylation inh 54
COC(=O)C1=C(C)Nc2sc(C(N)=O)c(N)c2C1c1ccncc1 (stereo unspecified)	Neddylation inh 42 | Neddyl inh conf inactive
CNC(=O)c1c(O)c2cccc3c2n(c1=O)CC3	none
Cc1cccc(NC(=O)COc2cccc3c2CCN(C)C3=O)c1	none
CCC1CCCCN1CCCNC(=O)c1cc2c(=O)[nH]c3ccccc3c2n1C (stereo unspecified)	Neddylation inh 40 | Neddyl inh conf inactive
CCOC(=O)C1(N(CC)CC)Sc2cc(C)ccc2NC1=O (stereo unspecified)	none
O=C(CCN1C(=O)S/C(=C\c2ccc(F)cc2)C1=O)Nc1ccc(C(=O)O)c(O)c1	none
N#Cc1ccc(COC(=O)CN2C(=O)NC3(CCCC3)C2=O)cc1	none (no result: GRK2 aptamer HTS, HDAC3 inh)
Cc1nn(C)c2nc(-c3cccs3)cc(C(F)(F)F)c12	Neddylation inh 45 | Neddyl inh conf inactive
CC(C)(C)OC(=O)N(Cc1ccccc1)Cc1cccc(OCc2cccc(NC(=O)c3ccccc3)c2)c1	none (no result: GRK2 aptamer HTS, HDAC3 inh)
Cc1ccc(C)c(NC(=O)C(Sc2ncnc3ccccc23)c2ccccc2)c1 (stereo unspecified)	H9c2 protect 55 (no result: HDAC3 inh)
CN(C)CCN(C(=O)/C=C/c1cccs1)c1nc2ccc(Br)cc2s1	Neddylation inh 40 | Neddyl inh conf inactive
COc1ccc2ccc(=O)oc2c1CC(=O)C(C)C	Neddylation inh 44 (no result: HDAC3 inh) | Neddyl inh conf inactive
O=C(C1CC(c2cccc(Br)c2)=NO1)N1CCc2ccccc2C1 (stereo unspecified)	none
CC1CCCCN1CCNC(=O)c1ccc2c(c1)N(Cc1ccccc1F)C(=O)c1ccccc1S2=O (stereo unspecified)	none
Cc1ccc(C(O)c2ncc(-c3cccc4ccccc34)[nH]2)cc1F (stereo unspecified)	Neddylation inh 42 (no result: GRK2 aptamer HTS, HDAC3 inh) | Neddyl inh conf inactive
O=C(CCN1C(=O)S/C(=C/c2ccc(F)cc2)C1=O)Nc1ccc(O)c(C(=O)O)c1	Neddylation inh 44 | Neddyl inh conf inactive
CN(C[C@H](Cc1ccccc1)N(C[C@H](Cc1ccccc1)N(CC1(c2ccccc2)CC1)N=O)N=O)N=O	none
CC1CCN(c2ccc3nnc(CCC(=O)NC(C)C)n3n2)CC1	none
CCNc1nc(NCC)n2c(SCC(=O)Nc3ccc(OC(F)F)cc3)nnc2n1	none (no result: GRK2 aptamer HTS, HDAC3 inh)
CC(C)CN1C(=O)c2ccc(C(=O)Nc3ccc(OCC(=O)O)cc3)cc2C1=O	none
O=C1CCC(C(=O)N2CCCC(C(=O)c3ccc4c5c(cccc35)CC4)C2)=NN1 (stereo unspecified)	Neddylation inh 43 | Neddyl inh conf active
Cc1ccc(Nc2ccc(C(=O)NCCc3ccccc3)cn2)cc1	Neddylation inh 41 | Neddyl inh conf inactive
NNC(=O)c1oc2nc(-c3ccc(Cl)cc3)cc(-c3ccccc3)c2c1N	Neddylation inh 43 | Neddyl inh conf inactive
COc1ccc(/C=C/C(=O)N(C)C2CCS(=O)(=O)C2)cc1 (stereo unspecified)	none (no result: GRK2 aptamer HTS, HDAC3 inh)
COc1ccc(NS(=O)(=O)c2cn(C)cn2)cc1	none
Cc1cc2c(=O)n(C)c(SCC(=O)Nc3ccc(F)cc3)nc2s1	none (no result: GRK2 aptamer HTS, HDAC3 inh)
N#Cc1cccnc1N1CCN(C(=O)c2ccco2)CC1	Neddylation inh 49 | Neddyl inh conf inactive
O=C(CCc1nc2ccccc2c(=O)[nH]1)OCc1ccccc1F	none
COc1ccc(CC(=O)N2CCN(C(=O)Cc3ccc(OC)cc3)CC2)cc1	none
C=CCNC(=O)/C(=C/c1cn(-c2ccccc2)nc1-c1cccc([N+](=O)[O-])c1)NC(=O)c1ccccc1	none
Cc1ccc(-c2cc(C(=O)NCc3ccccn3)c3ccccc3n2)cc1	Neddylation inh 41 | Neddyl inh conf inactive
COc1cc(NC(=O)Cc2ccccc2)c(C(=O)O)cc1OC	none
CCCCN(CCCC)C1=Nc2ccccc2N/C1=C(/C#N)C(=O)OCC	Neddylation inh 40 | Neddyl inh conf inactive
O=C(Nc1ccc2nc(-c3cccnc3)[nH]c2c1)C1CCCCC1	Neddylation inh 40 | Neddyl inh conf inactive
COc1cc2ccccc2cc1C(=O)OCC(=O)N(C)c1c(N)n(Cc2ccccc2)c(=O)[nH]c1=O	Neddylation inh 49
O=c1cc(-c2cccnc2)oc2c1ccc1ccccc12	H9c2 protect 76 (not shown: Neddylation inh)
CCOCCCn1c(=NC(=O)c2cccnc2)c(C(=O)OCC)cc2c(=O)n3ccccc3nc21	none (not shown: Neddylation inh) | Neddyl inh conf active
O=C(COC(=O)c1cc(-c2ccc(F)cc2)nc2ccccc12)NCC1CCCO1 (stereo unspecified)	Neddylation inh 49 | Neddyl inh conf inactive
CCCNC(=O)c1oc2ccc3c(c2c1C)C=CC(C)(C)O3	Neddylation inh 40 | Neddyl inh conf inactive
O=C(C1CC1)N1CCN(S(=O)(=O)c2ccc3c(c2)OCCO3)CC1	none
CCc1ccc(-c2cc(C(=O)NCc3ccccn3)c3ccccc3n2)cc1	none
Cc1nc(N2CCN(C(=O)c3ccco3)CC2)c(C#N)c2c1CCCC2	Neddylation inh 48 | Neddyl inh conf inactive
COC(=O)Nc1ccc(S(=O)(=O)N2CCN(C)CC2)cc1	none
CC1CC(C)CN(CCCNC(=O)c2cc3c(=O)[nH]c4ccccc4c3n2C)C1 (stereo unspecified)	Neddylation inh 42 | Neddyl inh conf inactive
CCOC(=O)C1CCN(S(=O)(=O)c2ccc3[nH]c(=O)ccc3c2)CC1	none
Cc1ccc(S(=O)(=O)N2CCN(C(=O)COC(=O)c3ccc(O)cc3)CC2)c(C)c1	none
CSCc1ccc(C(=O)Nc2cccc(C)c2C)cc1	none
Cc1ccc(C(=O)N2CCN(c3ccccn3)CC2)cc1	none
O=C(NCc1ccco1)c1cnn2c(C(F)(F)F)cc(-c3ccccc3)nc12	Neddylation inh 42 | Neddyl inh conf inactive
COCCNC(=O)c1cc2c(=O)[nH]c3ccccc3c2s1	Neddylation inh 40
COc1ccc(-c2ccc3nnc(SCC(=O)NCC4CCCO4)n3n2)cc1 (stereo unspecified)	Neddylation inh 59
CC1(C)CN(c2ccsc2C(=O)O)C1=O	none
O=C1CC2(CCCCC2)Oc2ccc(Cl)cc21	Neddylation inh 28 | Neddyl inh conf inactive
O=C(CN1C(=O)C2CCCCC2C1=O)Nc1cc(C(F)(F)F)ccc1N1CCCC1 (stereo unspecified)	none
CCCCn1c2nc3ccccc3nc2c2c(=O)n(CC(C)C)cnc21	Neddylation inh 37 (no result: GRK2 aptamer HTS, HDAC3 inh) | Neddyl inh conf inactive
Cc1c(NC(=O)c2ccc(NS(=O)(=O)c3ccccc3)cc2)c(=O)n(-c2ccccc2)n1C	none
